Nrf2 inh – Nrf2 qHTS screen for inhibitors | A549 ARE-Fluc reporter, luciferase luminescence, 18-24 h | Potency, µM (doses to about 46 µM), usual class: inhibitors | 360,000 tested, 2.1% active; also: nearly all actives have a fitted effect of over 60% in size
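A549 ARE_Fluc cells, 5000/well, 5% FBS OPTI-MEM; compounds in dose-response, 18-24 h at 37 °C/5% CO2; CellTiter-Fluor viability read (Ex 405/Em 525), then BugLite luciferase luminescence = Nrf2 activity.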
HepG2 tox-1 – qHTS for Inhibitors of TGF-b: Cytotox Counterscreen; Potency, µM (highest dose often 46.1 µM), most hits filed as cytotoxic; 410,000 tested, 0.76% active; HepG2 CAGA-GFP viability, ATP luminescence, 18 h
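HepG2 CAGA-GFP cells (1000/well, DMEM with 1% FBS) received compound, then TGF-beta at 500 pg/mL final, and were incubated 18 hours at 37 degrees C. Viability was read by CellTiter-Glo luminescence. Media-only wells were set as complete cell-killing and DMSO as no toxicity.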
ATXN2 expr inh – Primary qHTS for Inhibitors of ATXN expression | 360,000 tested, 0.72% active | Potency, µM (highest dose often 57 µM), usual class: inhibitors | AID 1745845, 2022 | HEK-293 ATXN2-luciferase reporter, luminescence, 24 h; also: nearly all actives have a fitted effect of over 55% in size
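ATXN2-luciferase reporter cells (luciferase flanked by upstream and downstream ATXN2 gene portions) were treated 24 h at 37 °C with compounds at up to 57 uM. SteadyGlo luminescence gave expression; GF-AFC fluorescence gave viability.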
S2 tox – Viability Counterscreen for Primary qHTS for Inhibitors of ATXN expression. S2 cells (HEK-293 line with an ATXN2-luciferase reporter) viability, CellTiter-Fluor protease fluorescence, 24 h. Potency, µM (titrated, usually from 56.7 µM), hits mostly cytotoxic. AID 651635, 2014. 400,000 tested, 0.49% active; also: nearly all actives have a fitted effect of over 40% in size
TGFb inhibitor – qHTS for Inhibitors of TGF-b; 410,000 tested, 1.2% active; HepG2 CAGA-GFP TGF-b/SMAD3 reporter, GFP fluorescence, 18 h; TGF-beta stimulated, 500 pg/mL final; Potency, µM (highest dose often 46.1 µM), usual class: inhibitors; also: nearly all actives have a fitted effect of over 65% in size
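Cell-based qHTS in HEPG2 carrying a CAGA-GFP Smad reporter; compounds added before 500 pg/mL final TGF-beta, 18 h incubation at 37 degrees C, GFP fluorescence quantified per cell by imaging cytometry.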
A549 tox – Nrf2 qHTS screen for inhibitors: counterscreen for cytotoxicity; A549 ARE-Fluc cells, CellTiter-Fluor viability, 18-24 h; Potency, µM (series often up to 46 µM), most hits filed as inhibitors; 390,000 tested, 0.16% active
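A549 ARE-Fluc cells in 5% FBS OPTI-MEM, 5000 cells/well, rested 2 h then exposed to compounds in concentration-response for 18-24 h at 37 °C. Viability by CellTiter-Fluor fluorescence (Ex 405/Em 525) after 30 min; luciferase luminescence (BugLite, 15 min, RT) read afterwards.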
TGFb confirm – qHTS for Inhibitors of TGF-b: Confirmation of Cherry Picks | shares compounds with TGFb inhibitor | 1,600 tested, 63% active | HepG2 CAGA-GFP TGF-b reporter, GFP fluorescence, 18 h; cells stimulated with TGF-beta, 500 pg/mL | Potency, µM (series often up to 46.1 µM), hits mostly inhibitors; also: nearly all actives have a fitted effect of over 65% in size
HepG2 tox-2 – qHTS for Inhibitors of TGF-b: Cytotox Counterscreen for Cherry Picks; shares compounds with TGFb inhibitor; HepG2 CAGA-GFP viability, ATP luminescence, 18 h; cells stimulated with TGF-beta, 500 pg/mL; Potency, µM (top dose mostly 46.1 µM), actives largely listed as inhibitors; 1,600 tested, 27% active; AID 720535, 2013; also: nearly all actives have a fitted effect of over 70% in size
CCL64 TGFb inh – qHTS for Inhibitors of TGF-b: CCL64 Cells Orthogonal Assay for Cherry Picks | shares compounds with TGFb inhibitor | CCL64 CAGA-GFP reporter, TGF-b stimulated, GFP fluorescence, 18 h | Potency, µM (titrated, usually from 46.1 µM), actives largely listed as inhibitors | 1,600 tested, 41% active; also: nearly all actives have a fitted effect of over 65% in size
COP TGFb inh – qHTS for Inhibitors of TGF-b: Hit Validation in HepG2 Cells using COP promoter; Potency, µM (top dose mostly 46.1 µM), hits mostly inhibitors; HepG2 COP-GFP TGF-b reporter, GFP fluorescence, 18 h; cells stimulated by added recombinant TGF-beta; 1,600 tested, 3% active; shares compounds with TGFb inhibitor; also: nearly all actives have a fitted effect of over 70% in size
Each line names hits and unclear results; the compound was inactive in the other large screens (follow-up assays come after a bar, where shown). Rows were chosen to be rich in hits. Some 3.8% of all compounds tested hit in one or more screens of this group. Calls follow the shape of the dose curve; as a rule, active = well fitted curve in the direction sought with a large enough effect; inconclusive = small, poorly fitted or top-dose-only effect, or another doubt; inactive = no such curve, though single readings can be large; an effect the other way counts as inactive or inconclusive.

CCCCCCC[C@@H](C/C=C/CCC(=O)N(C)C/C(=C/Cl)C/C(=C\C(=O)N1CC(OC)=CC1=O)OC)OC	Nrf2 inh inconclusive, ATXN2 expr inh inconclusive, S2 tox 22µM, TGFb inhibitor 0.71µM, A549 tox inconclusive | TGFb confirm 0.73µM | HepG2 tox-2 inconclusive | CCL64 TGFb inh 7.3µM | COP TGFb inh inactive
CCCCNC(=O)O[C@@H]1C[C@H]2CCCC(=O)N3CC[C@@H](C1)[C@@H]23	TGFb inhibitor inconclusive
Cc1ccc(S(=O)(=O)c2c(N)n(CCC(C)C)c3nc4ccccc4nc23)cc1	Nrf2 inh inconclusive, ATXN2 expr inh inconclusive, S2 tox inconclusive, TGFb inhibitor inconclusive, A549 tox inconclusive
O=C(NCCc1cccnc1)c1cc(COc2ccc(F)cc2Cl)on1	TGFb inhibitor 13µM | TGFb confirm inconclusive | HepG2 tox-2 inactive | CCL64 TGFb inh inconclusive | COP TGFb inh inactive
CCOC(=O)N1CCC(NC(=O)c2ccc3c(c2)N=C(CC)c2cc(C)ccc2S3)CC1	Nrf2 inh 23.1µM, ATXN2 expr inh inconclusive, TGFb inhibitor 15.8µM | TGFb confirm 11.6µM | HepG2 tox-2 inactive | CCL64 TGFb inh inconclusive | COP TGFb inh inactive
CCN(CC)S(=O)(=O)c1ccc(C)c(NC(=O)CNc2cccc(S(=O)(=O)N3CCCC3)c2)c1	Nrf2 inh inconclusive, TGFb inhibitor inconclusive
Cc1ccc(N(C)S(=O)(=O)c2cccc(C(=O)NCC(c3ccco3)N3CCCC3)c2)cc1 (centres undefined)	none
Brc1cc(Br)c2ncnc(N3CCCCC3)c2c1	Nrf2 inh 25.9µM, TGFb inhibitor 6.31µM, A549 tox inconclusive | TGFb confirm 9.2µM | HepG2 tox-2 4.11µM | CCL64 TGFb inh inconclusive | COP TGFb inh inactive
CCC1=Nc2cc(C(=O)NCc3ccco3)ccc2Sc2ccc(C)cc21	Nrf2 inh inconclusive, TGFb inhibitor inconclusive | TGFb confirm 2.31µM | HepG2 tox-2 inactive | CCL64 TGFb inh 1.46µM | COP TGFb inh inactive
O=C(NCc1nnc(SCc2ccc(F)cc2)n1-c1ccc(F)cc1)C12CC3CC(CC(C3)C1)C2	Nrf2 inh inconclusive, TGFb inhibitor 15.8µM | TGFb confirm inconclusive | HepG2 tox-2 inconclusive | CCL64 TGFb inh inconclusive | COP TGFb inh inactive
CCC(C)NC(=O)C1CCC(CNS(=O)(=O)c2ccc3c(c2)CC(C)N3C(C)=O)CC1 (centres undefined)	none
COc1cccc(C(=O)NCCCn2ccnc2)c1	A549 tox inconclusive
Fc1ccc(CNc2nc(-c3ccccc3)nc3ccccc23)cc1	TGFb inhibitor 17.8µM | TGFb confirm inconclusive | HepG2 tox-2 inconclusive | CCL64 TGFb inh inconclusive | COP TGFb inh inactive
CCN(C(=O)COC(=O)c1ccccc1Nc1ccccc1)c1c(N)n(Cc2ccccc2)c(=O)[nH]c1=O	Nrf2 inh inconclusive, S2 tox inconclusive, TGFb inhibitor 17.8µM (no result: ATXN2 expr inh) | TGFb confirm 20.6µM | HepG2 tox-2 inactive | CCL64 TGFb inh inconclusive | COP TGFb inh inactive
CCC(=O)NC(c1ccc2c(c1)OCO2)c1cc(Cl)c2cccnc2c1O (centres undefined)	none (no result: HepG2 tox-1, ATXN2 expr inh, S2 tox, TGFb inhibitor)
CCN1CCN(c2ccc(S(=O)(=O)N3CCCCC3)cc2NC(=O)c2ccc([N+](=O)[O-])s2)CC1	Nrf2 inh inconclusive, ATXN2 expr inh 25.1µM, S2 tox inconclusive, TGFb inhibitor 8.91µM, A549 tox inconclusive | TGFb confirm 16.4µM | HepG2 tox-2 inconclusive | CCL64 TGFb inh inconclusive | COP TGFb inh inconclusive
CO[C@H]1C=CO[C@@]2(C)Oc3c(C)c(O)c4c(O)c(c(C=NN5CCN(C)CC5)c(O)c4c3C2=O)NC(=O)C(C)=CC=C[C@H](C)[C@H](O)[C@@H](C)[C@@H](O)[C@@H](C)[C@H](OC(C)=O)[C@H]1C	none (no result: Nrf2 inh, HepG2 tox-1, S2 tox, TGFb inhibitor, A549 tox)
COC(=O)c1cccc(NC(=O)CN2CCc3ccccc3C2)c1	none
Cc1ccc(NC(=O)c2ccc(S(=O)(=O)NCc3ccco3)cc2)cc1	Nrf2 inh inconclusive
N#CSCC(=O)O	none (no result: Nrf2 inh, HepG2 tox-1, TGFb inhibitor, A549 tox)
CCCc1nc([N+](=O)[O-])c(S(=O)(=O)c2ccccc2)n1CC(C)C	ATXN2 expr inh inconclusive, S2 tox inconclusive, TGFb inhibitor 10µM | TGFb confirm 20.6µM | HepG2 tox-2 inconclusive | CCL64 TGFb inh 16.4µM | COP TGFb inh inactive
Oc1ccc(Br)cc1C1C=C(c2ccc3c(c2)OCO3)NC(c2cccc(F)c2)N1 (centres undefined)	TGFb inhibitor inconclusive (no result: ATXN2 expr inh, S2 tox)
OCCCNc1c2ccccc2nc2ccccc12	Nrf2 inh 8.2µM, ATXN2 expr inh inconclusive, S2 tox inconclusive, TGFb inhibitor 4.5µM, A549 tox inconclusive | TGFb confirm 13µM | HepG2 tox-2 13µM | CCL64 TGFb inh inconclusive | COP TGFb inh inactive
CN(C)c1cccc(/C=C(\C#N)c2ccccc2)c1	Nrf2 inh inconclusive, TGFb inhibitor 13µM (no result: ATXN2 expr inh) | TGFb confirm inconclusive | HepG2 tox-2 inactive | CCL64 TGFb inh inconclusive | COP TGFb inh inactive
CCCN(CC1CC1)C(=O)CSc1ncnc2sc(C)c(C)c12	Nrf2 inh inconclusive, TGFb inhibitor inconclusive
CCCCC(CC)C(=O)Nc1ncc([N+](=O)[O-])s1 (centres undefined)	Nrf2 inh 9.2µM, ATXN2 expr inh inconclusive, S2 tox inconclusive, TGFb inhibitor 11.2µM, A549 tox 18.4µM | TGFb confirm 7.31µM | HepG2 tox-2 inconclusive | CCL64 TGFb inh inconclusive | COP TGFb inh inactive
Cc1cccc(C(=O)OCC(=O)NCc2cccs2)c1	none
O=C(CCS(=O)(=O)c1cc2c(cc1Cl)NC(=O)CO2)NCc1ccc(Cl)cc1	none
O=C(c1ccc2c(c1)N(Cc1ccccc1)C(=O)c1ccccc1S2=O)N1CCC(Cc2ccccc2)CC1 (centres undefined)	Nrf2 inh inconclusive, TGFb inhibitor inconclusive

Compound activity deposited in PubChem BioAssay by National Center for Advancing Translational Sciences (NCATS).
